Where a chain is given by its changes, count along the chain named.
Columns and labels:
Assay in all cases: HT-SELEX; high values mean tight binding
Settings in all cases: protein: recombinant; vector His6-GST; dsDNA, one strand shown
SALL4 ZFC4 WT (HT-SELEX) = target: T1, SALL4 ZFC4 WT (HT-SELEX) (Mus musculus, UniProt Q8BX22 870-940)
T1 sequence: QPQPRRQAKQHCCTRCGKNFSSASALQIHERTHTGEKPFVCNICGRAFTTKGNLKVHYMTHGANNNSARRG
Method in brief: (§1)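 In triplicate selections of up to 6 cycles, purified recombinant mouse SALL4 zinc finger cluster 4 (residues 870–940, 1 µg) was incubated 10 min at room temperature with library DNA (1.5 µg, then 200 ng) in 100 µl of 10 mM Tris–HCl pH 7.5, 50 mM NaCl, poly(dI-dC) and DTT, and complexes were captured on Ni2+ beads, washed and PCR-amplified. Sequencing was done on MiSeq with scanning for 6-mers. The binding signal is each canonical k-mer's read fraction, reported as fold change against the initial random library.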

[1] = target: T2, SALL4 ZFC4 R900W (HT-SELEX) (Mus musculus, UniProt Q8BX22 870-940, R900W)
T2 sequence: T1 sequence with R31W
Method in brief: as §1

[2] = target: T3, SALL4 ZFC4 G921D (HT-SELEX) (Mus musculus, UniProt Q8BX22 870-940, G921D)
T3 sequence: T1 sequence with G52D
Method in brief: as §1

Sequence	binding signal (SALL4 ZFC4 WT (HT-SELEX)) [fold-change vs cycle 0]	binding signal [1] [fold-change vs cycle 0]	binding signal [2] [fold-change vs cycle 0]
CACCTC	0.511 ± 0.0163	0.563 ± 0.0344	0.689 ± 0.0609
AATTTG	1.6 ± 0.112	1.56 ± 0.101	1.51 ± 0.0903
AAGGCT	0.61 ± 0.0387	0.726 ± 0.0643	0.8372 ± 0.00507
GGACGA	0.34 ± 0.0131	0.412 ± 0.0156	0.498 ± 0.0522
CACGAA	0.608 ± 0.0441	0.706 ± 0.0334	0.781 ± 0.0236
CACCAG	0.43 ± 0.0196	0.526 ± 0.014	0.606 ± 0.0242
CACTTC	0.777 ± 0.0329	0.925 ± 0.0515	0.946 ± 0.0498
CCATGA	0.874 ± 0.0255	0.938 ± 0.011	1.01 ± 0.0502
CGTATC	0.723 ± 0.0291	0.818 ± 0.0282	0.89 ± 0.0234
AAGCGT	0.524 ± 0.0507	0.607 ± 0.0218	0.726 ± 0.0141
TGATCA	1.35 ± 0.0953	1.5 ± 0.0834	1.47 ± 0.128
ACTGAT	1.4 ± 0.115	1.51 ± 0.108	1.43 ± 0.137
CTTAGC	0.73 ± 0.019	0.843 ± 0.0192	0.8905 ± 0.00272
AGCTGG	0.346 ± 0.0084	0.411 ± 0.0182	0.522 ± 0.0592
CAATGC	0.595 ± 0.019	0.673 ± 0.0218	0.807 ± 0.0224
AGAACT	1.36 ± 0.0489	1.545 ± 0.00829	1.43 ± 0.129
CCCTAC	0.441 ± 0.0346	0.512 ± 0.0309	0.603 ± 0.047
GATAGC	0.692 ± 0.0348	0.798 ± 0.0237	0.8754 ± 0.00393
ACCCAC	0.443 ± 0.0307	0.506 ± 0.0282	0.606 ± 0.0557
CTCGAC	0.348 ± 0.0179	0.396 ± 0.0285	0.539 ± 0.0655

Sequence	binding signal (SALL4 ZFC4 WT (HT-SELEX)) [fold-change vs cycle 0]	binding signal [1] [fold-change vs cycle 0]	binding signal [2] [fold-change vs cycle 0]
AGCTCA	0.694 ± 0.0391	0.773 ± 0.0155	0.872 ± 0.0134
CTATGC	0.624 ± 0.0148	0.702 ± 0.0118	0.796 ± 0.0538
CAATCA	1.31 ± 0.0592	1.41 ± 0.0553	1.4 ± 0.0622
GACAAA	0.966 ± 0.023	1.08 ± 0.0338	1.1 ± 0.0293
GAGAAC	0.84 ± 0.00885	1 ± 0.0376	1.04 ± 0.00942
CTGAGC	0.348 ± 0.00959	0.42 ± 0.0161	0.535 ± 0.0354
AGCTCC	0.365 ± 0.00759	0.455 ± 0.0186	0.588 ± 0.0519
CCCGAA	0.314 ± 0.0034	0.403 ± 0.0174	0.512 ± 0.0767
GTATAC	1.25 ± 0.0389	1.39 ± 0.0328	1.34 ± 0.0932
CTCATC	0.898 ± 0.0192	1.04 ± 0.0368	1.06 ± 0.0243
GAAGCC	0.311 ± 0.0191	0.3714 ± 0.00344	0.514 ± 0.0635
AATCGC	0.437 ± 0.0162	0.483 ± 0.0175	0.628 ± 0.0598
GACGGA	0.372 ± 0.0168	0.427 ± 0.0141	0.545 ± 0.0666
GATATA	2.54 ± 0.207	1.98 ± 0.124	1.77 ± 0.173
CCCCAA	0.421 ± 0.0191	0.471 ± 0.00864	0.561 ± 0.0695
CGTCAG	0.341 ± 0.0358	0.427 ± 0.0193	0.535 ± 0.0656
TAGACA	1.18 ± 0.0561	1.3 ± 0.0829	1.28 ± 0.0805
GACCAC	0.381 ± 0.00949	0.448 ± 0.0299	0.55 ± 0.0669
ACCCTG	0.474 ± 0.0232	0.563 ± 0.034	0.648 ± 0.0451
GTAGAC	0.684 ± 0.0405	0.821 ± 0.033	0.891 ± 0.0118

Sequence	binding signal (SALL4 ZFC4 WT (HT-SELEX)) [fold-change vs cycle 0]	binding signal [1] [fold-change vs cycle 0]	binding signal [2] [fold-change vs cycle 0]
CTATGA	1.49 ± 0.114	1.43 ± 0.0544	1.42 ± 0.104
ACGACC	0.308 ± 0.026	0.378 ± 0.0333	0.508 ± 0.0872
ATAGAT	2.3 ± 0.159	2.05 ± 0.124	1.86 ± 0.167
CTTATA	2.43 ± 0.156	2.09 ± 0.123	1.82 ± 0.197
GACAGA	0.725 ± 0.0509	0.826 ± 0.0442	0.903 ± 0.00925
CGCAAA	0.335 ± 0.00942	0.376 ± 0.0263	0.498 ± 0.0731
CGTAAA	1 ± 0.0348	1.08 ± 0.0147	1.05 ± 0.0379
GTCACA	0.677 ± 0.0487	0.804 ± 0.0553	0.861 ± 0.0406
CACCAA	0.692 ± 0.0333	0.776 ± 0.0234	0.859 ± 0.0335
AATGTA	2.02 ± 0.0563	1.99 ± 0.0939	1.76 ± 0.157
AGACGG	0.342 ± 0.0181	0.409 ± 0.00782	0.522 ± 0.0641
GTAAAC	1.27 ± 0.0422	1.39 ± 0.0625	1.32 ± 0.0873
GAAACA	1.23 ± 0.0252	1.33 ± 0.0252	1.29 ± 0.046
AACACT	1.28 ± 0.027	1.39 ± 0.0403	1.33 ± 0.0261
CTGTGA	0.75 ± 0.0215	0.869 ± 0.0352	0.91 ± 0.0154
ACCGAG	0.423 ± 0.0215	0.496 ± 0.0188	0.586 ± 0.0556
CACGTA	0.686 ± 0.0318	0.787 ± 0.0109	0.842 ± 0.0109
ACTTAT	2.49 ± 0.156	2.19 ± 0.135	1.9 ± 0.197
TCTGCA	0.609 ± 0.0257	0.678 ± 0.019	0.747 ± 0.0393
TCGACA	0.525 ± 0.0359	0.609 ± 0.0106	0.731 ± 0.0296

Source: publication PMC9838217, “Structure of SALL4 zinc finger domain reveals link between AT-rich DNA binding and Okihiro syndrome”
